Assay results as given in the OligoGym collection.

molecular target: RFX3; assay: pooled miR-30 sensor sort-seq; sequence = guide strand; conditions: shRNA
Also: reference of the scale not given here.

Sequence	sensor-assay potency score (higher = more potent)
TTAAGTGTTGTAAAAATCCTTC	-0.411
TTGTTGTTCGGATTGCTCCATT	-0.745
TAAATTTTCAACTTAAGCCCAA	0.019
TACACCAAGACTAACAATCAAC	-1.04
TTCTAGTCTCTGAACCATGTTG	-0.714
AATTTGACAACAGTCGACCTTC	0.318
TTGACAACAGTCGACCTTCAGG	-0.926
TAGAATTTGACAACAGTCGACC	-0.732
TTGTTGTACTGGTACTTGCTGT	-0.28
TTGAAGATTCACAACAACGTCC	0.274
TAAATCACCAAACTCGCCCATG	-0.686
TTGGTATAGACAGTATCGCTTC	-0.105

molecular target: RGS13; assay: as above; conditions: shRNA

Sequence	sensor-assay potency score (higher = more potent)
TTCCTGATGATAGTCTCTCTTG	-0.749
TTTTGGTACATTTCTGACTTTA	-0.566
ATGATAGTCTCTCTTGTCGAAC	-1.51
TTAATGAACATAATAGTAGGAA	0.19
TAGTCTCTCTTGTCGAACTGTC	-0.609
TTGAATATTCTCGTCACTGTGC	0.436
TTAAATTTTCAAAAGACTGGGC	-0.0917
TTAATTGAACTACATAGGCTTG	-0.858
TAGAAATTCTGCTCCACCGTGA	0.617
TAGGTTTCACATGCCATCCAGA	-0.935
TCTGACTTTAGAAATCTGGGGT	0.865
ATAGTCTCTCTTGTCGAACTGT	-0.257

molecular target: RGS6; assay: as above; conditions: shRNA

Sequence	sensor-assay potency score (higher = more potent)
TCAAACGTCGACATTTTCGGAT	-0.513
TTTTCAAACAATGTCTGTCGAT	-0.396
TAAACTTTCAGCCACTTTGGAC	-0.804
TAATCTGCCAGTTCCAGCCTTG	-0.407
TTATTTTGCATTGTCCTCTTAC	-0.243
TAATCTCAAGTGATAGTCGTGA	0.294
TTTGACACACACACACAGGGAA	0.653
TCTGTCTTGTCTTTTTTCCGGT	0.0231
TTTCAAACAATGTCTGTCGATC	-0.513
TTGGCTGAGTACATGCACCGGG	0.473
TTGTCATCTTGCATCTTTGTAA	-0.676
TTCTGCTTCATAATCTGCCAGT	-0.422
